Here are results for 18 compounds from PubChem BioAssay.

The test system of test [1] is Human papillomavirus type 1a protein E7 (residues 44-93). Description: small molecules binding HPV E7 44-93 – biochemical, small-molecule microarray, residues 44-93, 635 nm fluorescence, primary screen (AID 1108).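 Further: E7 fragment applied at 1 µg/mL in TBST for 1 h at 4 C; score combines spot fluorescence with its signal to noise ratio.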 Conditions: fluorescence 635 nm, higher = more signal.
A short description of test [2]: hepatitis C replication reporter changes, two-sided – Huh7 cells, luciferase reporter, HCV replication inhibitor project, primary screen (AID 1109).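 Further: huh7 hepatoma cells harbouring a luciferase neomycin HCV replicon reporter; luciferase luminescence as measure of HCV replicon replication; test concentration not given here.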 Particulars: Huh7 HCV replicon luciferase reporter, 48 h; higher = more signal.
Test [3] concerns the target Left-right determination factor 2 (Homo sapiens) (UniProt O00292). The experiment in a line: small molecules binding LEFTY2 protein – biochemical, small-molecule microarray, 635 nm fluorescence scan, primary screen (AID 1110). Particulars: higher = more signal.
The target in test [4] is Calmodulin-1 (Homo sapiens) (UniProt P0DP23). The experiment in a line: small molecules binding calmodulin-1 with EGTA – biochemical, small-molecule microarray, Cy5-labelled CALM1, profiling panel (AID 1111).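 Further: labelled calmodulin applied in Tris saline Tween buffer holding calcium plus EGTA and DTT.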 Particulars: Cy5-CALM1 binding fluorescence, higher = more signal.
For test [5] the target is unchanged. Description: small molecules binding Ca-loaded calmodulin-1 – biochemical, small-molecule microarray, Cy5-labelled CALM1, plus calcium, artefact control for SMM control-protein annotation, profiling panel (AID 1112).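 Further: score merges spot fluorescence with signal to noise from triplicate slides.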 Particulars: Cy5-CALM1 binding fluorescence, higher = more signal.
The nature of test [6]: probe aWnt5a binding to arrayed compounds – biochemical, biotinylated probe, 635/667 nm fluorescence, primary screen (AID 1113).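 Further: score merges 667 nm fluorescence intensity with signal-to-noise per printed feature.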 Particulars: small-molecule microarray, higher = more signal.
A short description of test [7]: probe aShh binding to arrayed compounds – biochemical, biotinylated probe, 635/667 nm fluorescence, primary screen (AID 1114).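 Further: probe is biotin-labelled aShh protein from a stem cell growth factor screen; measures binding of labelled protein to compounds printed on the slide; score merges feature fluorescence at 667 nm with signal-to-noise.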 Conditions: small-molecule microarray, higher = more signal.
Test [8] can be described thus: probe aNog binding to arrayed compounds – biochemical, biotinylated probe, 635/667 nm fluorescence, primary screen (AID 1115).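 Further: probe is biotinylated aNog protein used at 0.15 µg/mL for 1 h at 4 C; z-score combines 667 nm fluorescence of each spot with its signal to noise.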 Conditions: small-molecule microarray, higher = more signal.
The target in test [9] is Torsin-1A-interacting protein 1 (Homo sapiens) (UniProt Q5JTV8). The experiment in a line: compound microarray binding of lysate hLAP1 – cell lysate, small-molecule microarray, COS7 lysate, 635/667 nm fluorescence, primary screen (AID 1116). Particulars: 635 nm fluorescence, higher = more signal.
Sequence of Torsin-1A-interacting protein 1 (Homo sapiens) (Q5JTV8 whole entry, looked up): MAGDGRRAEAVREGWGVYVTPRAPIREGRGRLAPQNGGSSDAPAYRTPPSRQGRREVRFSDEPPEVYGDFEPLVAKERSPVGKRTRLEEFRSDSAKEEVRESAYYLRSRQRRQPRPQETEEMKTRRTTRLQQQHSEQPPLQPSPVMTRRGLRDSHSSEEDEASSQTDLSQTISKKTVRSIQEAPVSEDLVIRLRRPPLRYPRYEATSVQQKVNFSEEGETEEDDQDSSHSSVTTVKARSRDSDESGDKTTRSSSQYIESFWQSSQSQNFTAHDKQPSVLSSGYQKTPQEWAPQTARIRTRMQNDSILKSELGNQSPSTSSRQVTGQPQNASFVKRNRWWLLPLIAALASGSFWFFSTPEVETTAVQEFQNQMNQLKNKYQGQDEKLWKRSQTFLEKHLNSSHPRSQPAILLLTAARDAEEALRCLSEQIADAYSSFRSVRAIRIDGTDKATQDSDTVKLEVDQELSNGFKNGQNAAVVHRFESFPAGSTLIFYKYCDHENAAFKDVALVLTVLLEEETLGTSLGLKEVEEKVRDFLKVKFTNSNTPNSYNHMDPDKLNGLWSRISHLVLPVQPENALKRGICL
Test [10] deals with Alpha-bungarotoxin (Bungarus multicinctus) (UniProt P60615). The experiment in a line: compounds binding labelled alpha-BTX control protein – biochemical, small-molecule microarray, Alexa647 label, 635/667 nm fluorescence, artefact control for SMM control protein annotation, profiling panel (AID 1117). Conditions: alpha-BTX-A647 binding fluorescence, higher = more signal.
Sequence of Alpha-bungarotoxin (Bungarus multicinctus) (P60615 whole entry, looked up): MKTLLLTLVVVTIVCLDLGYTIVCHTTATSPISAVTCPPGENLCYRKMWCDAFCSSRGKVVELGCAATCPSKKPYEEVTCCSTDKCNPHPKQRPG

Sequence of Left-right determination factor 2 (Homo sapiens) (O00292 whole entry, looked up): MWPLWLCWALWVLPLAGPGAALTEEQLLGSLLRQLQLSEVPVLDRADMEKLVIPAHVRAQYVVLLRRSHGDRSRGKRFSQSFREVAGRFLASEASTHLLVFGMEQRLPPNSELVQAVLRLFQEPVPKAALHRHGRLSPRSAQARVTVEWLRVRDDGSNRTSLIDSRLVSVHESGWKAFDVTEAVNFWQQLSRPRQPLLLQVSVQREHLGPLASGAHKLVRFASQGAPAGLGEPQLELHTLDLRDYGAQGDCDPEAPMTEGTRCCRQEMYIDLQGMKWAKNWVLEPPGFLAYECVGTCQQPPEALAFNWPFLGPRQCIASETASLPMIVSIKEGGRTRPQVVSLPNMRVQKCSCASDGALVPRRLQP

For the compound `CC(C)OC(=O)C=C1C[C@@H](c2ccc(C(F)(F)F)cc2)O[C@@H](c2ccc(C(F)(F)F)cc2)O1`, the composite z-score in test [1] is 1.44; in [3] it was -0.467; in test [4] it was 0.808; in test [5], 0.776; in test [6], -0.0643; in test [7], 0.536. In addition, the composite z-score in test [8] is -0.261; in [9] it was 2.25; in [10], 1.83. This compound also yielded a z-score in test [2] of -0.512.
In the case of `CCOC(=O)C[C@H]1[C@H](OC(=O)c2ccccc2-c2ccccc2)[C@@H](NC(=O)c2ccc(-c3ccccc3)cc2)c2cc(OCCCO)ccc2N1C(=O)c1ccc2ccccc2n1`, the composite z-score in test [1] was 0.521; in test [3], 0.465; in test [4], 0.105; in test [5], -0.09; in [6], -0.0445; in [7] it was -0.0035. The composite z-score in test [8] is 0.233; in [9] it was -0.0823; in test [10] it was 1.86. Moreover, the z-score in test [2] was -1.24.
Regarding `CCOC(=O)C[C@H]1[C@H](OC(=O)c2cc3ccccc3oc2=O)[C@@H](NC(=O)c2ccc(-c3ccccc3)cc2)c2cc(OCCCO)ccc2N1C(=O)c1ccc2ccccc2n1`, the composite z-score was 1.38 in test [1]; 0.48 in test [3]; 0.0371 in test [4]; -0.455 in test [5]; -0.104 in test [6]; -0.195 in [7]. For the same compound, the composite z-score is -0.253 in test [8], 0.624 in test [9] and 0.422 in test [10]. The compound further yielded a z-score in [2] of -0.989.
With `CC(=O)NCCCC[C@@H]1NC(=O)[C@@H]2C[C@H](C(=O)NCCCC[N+](C)(C)C)[C@H](c3ccc(O)cc3)N2C1=O`, the composite z-score in test [1] was 0.364; in test [3] it was 1.35; in [4] it was -0.206; in test [5] it was 0.32; in test [6], -0.0758; in test [7] it was 0.366. Also, the composite z-score in [8] stood at 0.33; in test [9], 1.06; in test [10] it was 1.57. In addition, the z-score in [2] was -0.307.
For the compound `O=C1NC(=O)C2C1C=CC(C(O)c1c(F)cccc1Cl)N2Nc1ccc(Cl)cc1Cl` (stereo not given), the composite z-score in test [1] is 0.635; in test [3], -0.536; in [4], 2.33; in [5] it was 1.01; in test [6], 0.0923; in [7], 0.0782. Besides, the figures for the composite z-score in test [8], in [9] and in test [10] were 1.42, 2.71 and 2.76, respectively. Besides, the z-score in [2] was -0.133.
As to `COc1ccc([Si](C)(C)[C@H]2[C@H](CCn3cc([C@H](O)c4ccccc4)nn3)O[C@@]3(C(=O)N(Cc4ccc(N5C(=O)c6cccc7cccc5c67)cc4)c4ccccc43)[C@@H]2C)cc1`, the composite z-score in test [1] was 0.0891; in test [3] it was -0.638; in test [4], 0.103; in test [5], 0.0758; in test [6] it was -0.131; in [7], -0.154. Further, the composite z-score was -0.0065 in test [8], 0.112 in [9] and 0.0628 in test [10]. Besides, the z-score in [2] is -2.6.
In the case of `C=CC[C@@]1(C(=O)N2CCOCC2)N=C(c2ccc(OCCCO)cc2)O[C@@H]1c1ccccc1CN=[N+]=[N-]`, the composite z-score in test [1] turned out to be 1.44; in test [3], 0.898; in test [4], 1.9; in test [5] it was 0.365; in test [6], 0.0998; in [7], 0.191. Besides, the composite z-score in test [8] is -0.333; in [9], 1.72; in test [10], 0.943. Also, the z-score in test [2] was -2.04.
Take `CN(C)CCCNC(=O)[C@@]1(c2ccc([N+](=O)[O-])cc2)CC(=O)N(CC23CC4CC(CC(C4)C2)C3)[C@@H]1c1ccc(CO)cc1I`: the composite z-score is 1.39 in test [1]; 0.703 in test [3]; 0.307 in [4]; -0.0622 in test [5]; 0.0668 in [6]; 0.462 in test [7]. Also, the composite z-score was 0.192 in [8], 1.27 in [9] and 1.15 in test [10]. The compound also registered a z-score in test [2] of -3.54.
As for `Cc1cc(C)cc(N2C(=O)CSC2c2cccc([N+](=O)[O-])c2)c1` (stereo not given), the composite z-score was 0.0826 in [1]; 0.571 in [3]; 1.6 in [4]; 0.463 in test [5]; 0.0873 in test [6]; 0.0815 in [7]. Further, the composite z-score was determined as 0.0373 in [8], 0.516 in test [9] and 1.7 in test [10]. This compound also displayed a z-score in test [2] of -1.26.
On to `COC(=O)c1cn(C[C@@H](Cc2ccccc2)NC(=O)N[C@H](CO)CCc2oc(C(C)=O)c(C(=O)OC)c2C(=O)OC)nn1`, for which the composite z-score in test [1] was 0.303; in test [3] it was 0.993; in test [4] it was -0.335; in test [5] it was -0.616; in test [6], 0.02; in test [7], -0.283. Moreover, the composite z-score in test [8] is -0.0789; in test [9] it was 0.862; in test [10] it was 0.177. In addition, the z-score in [2] was -0.407.
Consider `COc1ccc(CCNC(=O)[C@@]2(Sc3ccc(C)cc3)CC(=O)N(C3Cc4ccccc4C3)[C@@H]2c2ccc(CO)cc2)cc1`, for which the composite z-score in test [1] came to 1.42; in [3], 1.25; in test [4] it was 1.07; in test [5] it was 0.616; in test [6], 0.0799; in test [7], 0.171. Besides, the composite z-score in test [8] came out at 0.557; in test [9], 2.01; in test [10], 0.535. This compound also had a z-score in test [2] of -3.04.
As for `O=C(CS)NCCCCCNC(=O)[C@@H]1C[C@@H]2C(=O)N3CCC[C@H]3C(=O)N2[C@@H]1c1cccc(OCCO)c1`, the composite z-score in [1] was 1.42; in test [3], -0.429; in test [4] it was 1.39; in [5], -1.29; in test [6], -0.073; in test [7], -0.16. Further, the values for the composite z-score in test [8], in [9] and in [10] were -0.565, 1.76 and 1.14, respectively. The compound further showed a z-score in test [2] of -0.367.
Turning to `CC(C)C(=C=CC[C@H](O)c1cccc(OCCO)c1)C[C@H](O)c1cc(Cl)cc(Cl)c1O`, the composite z-score in test [1] is 0.851; in test [3], 0.155; in test [4] it was -0.0005; in [5] it was -0.698; in test [6] it was -0.126; in test [7], 0.23. The composite z-score worked out at 0.0083 in [8], 0.488 in test [9] and 0.986 in [10]. For the same compound, in test [2], the z-score was -0.583.
Regarding `CN(C)C(=O)[C@@]1(Cc2ccccc2CN=[N+]=[N-])N=C(c2ccc(OCCCO)cc2)O[C@H]1c1ccccc1CN=[N+]=[N-]`, the composite z-score is 1.27 in test [1]; -0.462 in [3]; 1.69 in [4]; 1 in [5]; 0.0655 in test [6]; 0.551 in test [7]. Besides, the values for the composite z-score in test [8], in test [9] and in test [10] were 0.771, 1.56 and 1.11, respectively. In addition, the z-score in [2] was -2.63.
Consider `COCCOC(=O)N1C(=O)[C@@]2(c3cc(C#Cc4ccc(OC)cc4)ccc31)[C@H](c1ccc(O)cc1)N1[C@H](c3ccccc3)[C@H](c3ccccc3)OC(=O)[C@H]1[C@@H]2C(=O)N1CCCCCCC1`, for which the composite z-score in test [1] is 0.699; in [3], 0.187; in test [4], 1.54; in test [5], 0.946; in [6] it was -0.151; in [7] it was 0.199. Further, the composite z-score in [8] is 1.48; in test [9], 2.14; in test [10] it was 0.63. This compound also gave a z-score in [2] of -0.48.
Consider `O=C1C2C=CC(C(O)c3ccccc3)N(Nc3ccccc3F)C2C(=O)N1c1ccccc1` (stereo not given), for which the composite z-score in [1] was 0.188; in test [3] it was -0.0935; in test [4], 0.0824; in test [5], -0.537; in test [6] it was -0.15; in test [7], -0.0626. Besides, the composite z-score is -0.341 in [8], 0.178 in test [9] and 0.204 in test [10]. Besides, the z-score in [2] was -0.384.
For `COCCCNC(=O)[C@]1(CCS(=O)(=O)c2ccccc2)N=C(c2ccc(OCCCO)cc2)O[C@@H]1c1ccccc1CN=[N+]=[N-]`, the composite z-score was 0.826 in test [1]; 0.329 in test [3]; 2.49 in test [4]; 1.12 in test [5]; 0.392 in test [6]; 0.536 in [7]. In addition, the composite z-score in [8] was 1.54; in [9], 2.7; in test [10] it was 2.16. In [2], this compound had a z-score of -1.47.
With `COCCOC(=O)N1C(=O)[C@@]2(c3cc(C#CCCO)ccc31)[C@H](C(=O)Nc1nc3ccccc3s1)[C@H]1C(=O)O[C@H](c3ccccc3)[C@H](c3ccccc3)N1[C@@H]2c1ccccc1OCCO`, the composite z-score was 0.792 in test [1]; 0.674 in test [3]; 0.827 in [4]; -0.112 in test [5]; -0.0025 in test [6]; 0.0469 in test [7]. Also, the composite z-score was -0.588 in test [8], 0.811 in test [9] and 1.45 in test [10]. The z-score in test [2] is -1.71.
